Measured values reported in PMC11006913.
Changes are numbered by the printed parent chain.

What was measured:
Experiment in all cases: PBM; 200 nM protein, PBS
Conditions in all cases: dsDNA, one strand shown
HOXB4 [1] = target: HOXB4 (Homo sapiens, UniProt P17483 148-234)
VENTX [2] = target: T1, VENTX (Homo sapiens, UniProt O95231 78-163, R121Q)
T1 sequence: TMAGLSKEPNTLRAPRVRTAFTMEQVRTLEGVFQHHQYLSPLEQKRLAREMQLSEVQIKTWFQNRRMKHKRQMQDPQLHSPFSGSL

HOXA4 [3] = target: HOXA4 (Homo sapiens, UniProt Q00056 201-287, W262R)
Chain of HOXA4 (Homo sapiens, UniProt Q00056 201-287, W262R) (Q00056 201-287 W262R): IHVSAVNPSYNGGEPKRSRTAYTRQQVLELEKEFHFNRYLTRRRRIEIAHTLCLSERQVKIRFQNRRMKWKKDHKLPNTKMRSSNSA

VENTX [4] = target: T2, VENTX (Homo sapiens, UniProt O95231 78-163, Y115F)
T2 sequence: T1 sequence with Y38F, Q44R

HOXA2 [5] = target: HOXA2 (Homo sapiens, UniProt O43364 129-215, R185T)
Chain of HOXA2 (Homo sapiens, UniProt O43364 129-215, R185T) (O43364 129-215 R185T): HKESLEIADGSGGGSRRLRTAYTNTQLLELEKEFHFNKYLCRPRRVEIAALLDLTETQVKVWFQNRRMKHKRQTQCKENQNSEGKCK

HOXA4 [6] = target: HOXA4 (Homo sapiens, UniProt Q00056 201-287, R217L)
Chain of HOXA4 (Homo sapiens, UniProt Q00056 201-287, R217L) (Q00056 201-287 R217L): as the sequence (Q00056 201-287 W262R) above, with R17L, R62W counted along it

HOXB4 [7] = target: HOXB4 (Homo sapiens, UniProt P17483 148-234, V174I)
Chain of HOXB4 (Homo sapiens, UniProt P17483 148-234, V174I) (P17483 148-234 V174I): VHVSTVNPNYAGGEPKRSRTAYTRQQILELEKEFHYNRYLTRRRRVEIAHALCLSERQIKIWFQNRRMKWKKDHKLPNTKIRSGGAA

HOXA2 [8] = target: HOXA2 (Homo sapiens, UniProt O43364 129-215, R185K)
Chain of HOXA2 (Homo sapiens, UniProt O43364 129-215, R185K) (O43364 129-215 R185K): as the sequence (O43364 129-215 R185T) above, with T57K counted along it

HOXA4 [9] = target: HOXA4 (Homo sapiens, UniProt Q00056 201-287)
Chain of HOXA4 (Homo sapiens, UniProt Q00056 201-287) (Q00056 201-287): as the sequence (Q00056 201-287 W262R) above, with R62W counted along it

VAX1 [10] = target: VAX1 (Homo sapiens, UniProt Q5SQQ9 86-172)
Chain of VAX1 (Homo sapiens, UniProt Q5SQQ9 86-172) (Q5SQQ9 86-172): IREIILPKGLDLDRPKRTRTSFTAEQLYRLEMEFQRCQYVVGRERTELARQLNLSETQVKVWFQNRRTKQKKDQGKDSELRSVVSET

VAX1 [11] = target: VAX1 (Homo sapiens, UniProt Q5SQQ9 86-172, T142I)
Chain of VAX1 (Homo sapiens, UniProt Q5SQQ9 86-172, T142I) (Q5SQQ9 86-172 T142I): as the sequence (Q5SQQ9 86-172) above, with T57I counted along it

HOXA2 [12] = target: HOXA2 (Homo sapiens, UniProt O43364 129-215, Y150S)
Chain of HOXA2 (Homo sapiens, UniProt O43364 129-215, Y150S) (O43364 129-215 Y150S): as the sequence (O43364 129-215 R185T) above, with Y22S, T57R counted along it

HOXA4 [13] = target: HOXA4 (Homo sapiens, UniProt Q00056 201-287, W262F)
Chain of HOXA4 (Homo sapiens, UniProt Q00056 201-287, W262F) (Q00056 201-287 W262F): as the sequence (Q00056 201-287 W262R) above, with R62F counted along it

HOXA2 [14] = target: HOXA2 (Homo sapiens, UniProt O43364 129-215)
Chain of HOXA2 (Homo sapiens, UniProt O43364 129-215) (O43364 129-215): as the sequence (O43364 129-215 R185T) above, with T57R counted along it

VAX1 [15] = target: VAX1 (Homo sapiens, UniProt Q5SQQ9 86-172, K157R)
Chain of VAX1 (Homo sapiens, UniProt Q5SQQ9 86-172, K157R) (Q5SQQ9 86-172 K157R): as the sequence (Q5SQQ9 86-172) above, with K72R counted along it

HESX1 = HESX1 (Homo sapiens, UniProt Q9UBX0 95-180, F115L)
Chain of HESX1 (Q9UBX0 95-180 F115L): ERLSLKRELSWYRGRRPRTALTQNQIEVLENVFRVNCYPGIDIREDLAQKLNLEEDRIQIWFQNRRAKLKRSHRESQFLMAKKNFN

Chain of HOXB4 (Homo sapiens, UniProt P17483 148-234) (P17483 148-234): as the sequence (P17483 148-234 V174I) above, with I27V counted along it

Row | Sequence | binding signal (HOXB4 [1]) | binding signal (VENTX [2]) | binding signal (HOXA4 [3]) | binding signal (VENTX [4]) | binding signal (HOXA2 [5]) | binding signal (HOXA4 [6]) | binding signal (HOXB4 [7]) | binding signal (HOXA2 [8]) | binding signal (HOXA4 [9]) | binding signal (VAX1 [10]) | binding signal (VAX1 [11]) | binding signal (HOXA2 [12]) | binding signal (HOXA4 [13]) | binding signal (HOXA2 [14]) | binding signal (VAX1 [15]) | binding signal (HESX1)
1 | ACTCATTA | 13 upbm affinity estimate (log intensity, higher = more binding, comparable within an allelic series) | 11.6 upbm affinity estimate (log intensity, higher = more binding, comparable within an allelic series) | 10.7 upbm affinity estimate (log intensity, higher = more binding, comparable within an allelic series) | 11.7 upbm affinity estimate (log intensity, higher = more binding, comparable within an allelic series) | 13 upbm affinity estimate (log intensity, higher = more binding, comparable within an allelic series) | 12.1 upbm affinity estimate (log intensity, higher = more binding, comparable within an allelic series) | 13.6 upbm affinity estimate (log intensity, higher = more binding, comparable within an allelic series) | 13.5 upbm affinity estimate (log intensity, higher = more binding, comparable within an allelic series) | 13.8 upbm affinity estimate (log intensity, higher = more binding, comparable within an allelic series) | 13.2 upbm affinity estimate (log intensity, higher = more binding, comparable within an allelic series) | 13.1 upbm affinity estimate (log intensity, higher = more binding, comparable within an allelic series) | 10.9 upbm affinity estimate (log intensity, higher = more binding, comparable within an allelic series) | 11.7 upbm affinity estimate (log intensity, higher = more binding, comparable within an allelic series) | 12.6 upbm affinity estimate (log intensity, higher = more binding, comparable within an allelic series) | 13.1 upbm affinity estimate (log intensity, higher = more binding, comparable within an allelic series) | 
2 | ACCATTAA | 13.1 upbm affinity estimate (log intensity, higher = more binding, comparable within an allelic series) |  | 10.6 upbm affinity estimate (log intensity, higher = more binding, comparable within an allelic series) |  |  | 12 upbm affinity estimate (log intensity, higher = more binding, comparable within an allelic series) | 13.7 upbm affinity estimate (log intensity, higher = more binding, comparable within an allelic series) |  | 14 upbm affinity estimate (log intensity, higher = more binding, comparable within an allelic series) |  |  |  | 11.4 upbm affinity estimate (log intensity, higher = more binding, comparable within an allelic series) |  |  | 
3 | ACATTAAT | 13 upbm affinity estimate (log intensity, higher = more binding, comparable within an allelic series) |  | 10.6 upbm affinity estimate (log intensity, higher = more binding, comparable within an allelic series) |  | 12.3 upbm affinity estimate (log intensity, higher = more binding, comparable within an allelic series) | 12 upbm affinity estimate (log intensity, higher = more binding, comparable within an allelic series) | 13.6 upbm affinity estimate (log intensity, higher = more binding, comparable within an allelic series) | 13.2 upbm affinity estimate (log intensity, higher = more binding, comparable within an allelic series) | 13.6 upbm affinity estimate (log intensity, higher = more binding, comparable within an allelic series) |  |  | 11 upbm affinity estimate (log intensity, higher = more binding, comparable within an allelic series) | 11.4 upbm affinity estimate (log intensity, higher = more binding, comparable within an allelic series) | 12.1 upbm affinity estimate (log intensity, higher = more binding, comparable within an allelic series) |  | 
4 | TCCATTAA | 13 upbm affinity estimate (log intensity, higher = more binding, comparable within an allelic series) | 11.7 upbm affinity estimate (log intensity, higher = more binding, comparable within an allelic series) | 10.5 upbm affinity estimate (log intensity, higher = more binding, comparable within an allelic series) |  |  | 11.9 upbm affinity estimate (log intensity, higher = more binding, comparable within an allelic series) | 13.6 upbm affinity estimate (log intensity, higher = more binding, comparable within an allelic series) |  | 13.7 upbm affinity estimate (log intensity, higher = more binding, comparable within an allelic series) | 12.8 upbm affinity estimate (log intensity, higher = more binding, comparable within an allelic series) | 12.2 upbm affinity estimate (log intensity, higher = more binding, comparable within an allelic series) |  | 11.4 upbm affinity estimate (log intensity, higher = more binding, comparable within an allelic series) |  | 12.2 upbm affinity estimate (log intensity, higher = more binding, comparable within an allelic series) | 
5 | CCTGACCC | 7.93 upbm affinity estimate (log intensity, higher = more binding, comparable within an allelic series) |  |  |  |  |  | 7.87 upbm affinity estimate (log intensity, higher = more binding, comparable within an allelic series) |  |  |  |  |  |  |  |  | 
6 | CCTACAGG | 7.69 upbm affinity estimate (log intensity, higher = more binding, comparable within an allelic series) |  |  |  |  |  | 7.75 upbm affinity estimate (log intensity, higher = more binding, comparable within an allelic series) |  |  |  |  |  |  |  |  | 
7 | CGCAGACC | 7.32 upbm affinity estimate (log intensity, higher = more binding, comparable within an allelic series) | 8.16 upbm affinity estimate (log intensity, higher = more binding, comparable within an allelic series) |  | 8.12 upbm affinity estimate (log intensity, higher = more binding, comparable within an allelic series) |  |  | 7.36 upbm affinity estimate (log intensity, higher = more binding, comparable within an allelic series) |  |  |  |  |  |  |  |  | 
8 | ATTATTAA | 12.9 upbm affinity estimate (log intensity, higher = more binding, comparable within an allelic series) |  |  |  |  |  | 13.6 upbm affinity estimate (log intensity, higher = more binding, comparable within an allelic series) |  |  |  |  |  |  |  |  | 7.79 upbm affinity estimate (log intensity, higher = more binding, comparable within an allelic series)
9 | CTAATGAC | 13.2 upbm affinity estimate (log intensity, higher = more binding, comparable within an allelic series) | 11.9 upbm affinity estimate (log intensity, higher = more binding, comparable within an allelic series) | 10.6 upbm affinity estimate (log intensity, higher = more binding, comparable within an allelic series) | 11.9 upbm affinity estimate (log intensity, higher = more binding, comparable within an allelic series) | 13.1 upbm affinity estimate (log intensity, higher = more binding, comparable within an allelic series) | 12.1 upbm affinity estimate (log intensity, higher = more binding, comparable within an allelic series) | 13.9 upbm affinity estimate (log intensity, higher = more binding, comparable within an allelic series) | 13.7 upbm affinity estimate (log intensity, higher = more binding, comparable within an allelic series) | 13.9 upbm affinity estimate (log intensity, higher = more binding, comparable within an allelic series) | 13.3 upbm affinity estimate (log intensity, higher = more binding, comparable within an allelic series) | 13.2 upbm affinity estimate (log intensity, higher = more binding, comparable within an allelic series) | 10.9 upbm affinity estimate (log intensity, higher = more binding, comparable within an allelic series) | 12 upbm affinity estimate (log intensity, higher = more binding, comparable within an allelic series) | 12.9 upbm affinity estimate (log intensity, higher = more binding, comparable within an allelic series) | 13.2 upbm affinity estimate (log intensity, higher = more binding, comparable within an allelic series) | 
10 | CGGGCTAG | 7.46 upbm affinity estimate (log intensity, higher = more binding, comparable within an allelic series) | 7.92 upbm affinity estimate (log intensity, higher = more binding, comparable within an allelic series) |  | 7.71 upbm affinity estimate (log intensity, higher = more binding, comparable within an allelic series) |  |  | 7.53 upbm affinity estimate (log intensity, higher = more binding, comparable within an allelic series) |  |  |  |  |  |  |  |  | 
11 | CTTAATGA | 13.3 upbm affinity estimate (log intensity, higher = more binding, comparable within an allelic series) | 11.8 upbm affinity estimate (log intensity, higher = more binding, comparable within an allelic series) | 10.7 upbm affinity estimate (log intensity, higher = more binding, comparable within an allelic series) | 11.7 upbm affinity estimate (log intensity, higher = more binding, comparable within an allelic series) | 12.8 upbm affinity estimate (log intensity, higher = more binding, comparable within an allelic series) | 12.5 upbm affinity estimate (log intensity, higher = more binding, comparable within an allelic series) | 13.9 upbm affinity estimate (log intensity, higher = more binding, comparable within an allelic series) | 13.4 upbm affinity estimate (log intensity, higher = more binding, comparable within an allelic series) | 14 upbm affinity estimate (log intensity, higher = more binding, comparable within an allelic series) | 13.3 upbm affinity estimate (log intensity, higher = more binding, comparable within an allelic series) | 13.1 upbm affinity estimate (log intensity, higher = more binding, comparable within an allelic series) | 10.8 upbm affinity estimate (log intensity, higher = more binding, comparable within an allelic series) | 12.1 upbm affinity estimate (log intensity, higher = more binding, comparable within an allelic series) | 12.7 upbm affinity estimate (log intensity, higher = more binding, comparable within an allelic series) | 13.1 upbm affinity estimate (log intensity, higher = more binding, comparable within an allelic series) | 
12 | CCCATTAA | 13 upbm affinity estimate (log intensity, higher = more binding, comparable within an allelic series) | 12.1 upbm affinity estimate (log intensity, higher = more binding, comparable within an allelic series) | 10.4 upbm affinity estimate (log intensity, higher = more binding, comparable within an allelic series) | 12 upbm affinity estimate (log intensity, higher = more binding, comparable within an allelic series) | 12.5 upbm affinity estimate (log intensity, higher = more binding, comparable within an allelic series) | 11.9 upbm affinity estimate (log intensity, higher = more binding, comparable within an allelic series) | 13.5 upbm affinity estimate (log intensity, higher = more binding, comparable within an allelic series) | 13.1 upbm affinity estimate (log intensity, higher = more binding, comparable within an allelic series) | 13.7 upbm affinity estimate (log intensity, higher = more binding, comparable within an allelic series) | 12.9 upbm affinity estimate (log intensity, higher = more binding, comparable within an allelic series) | 12.5 upbm affinity estimate (log intensity, higher = more binding, comparable within an allelic series) | 10.7 upbm affinity estimate (log intensity, higher = more binding, comparable within an allelic series) | 11.1 upbm affinity estimate (log intensity, higher = more binding, comparable within an allelic series) | 12.1 upbm affinity estimate (log intensity, higher = more binding, comparable within an allelic series) | 12.6 upbm affinity estimate (log intensity, higher = more binding, comparable within an allelic series) | 
